A selection: hits, their analogues and other compounds. The true share with any hit is near 1.5%.
VHR inh abs: blocks human VHR1 dual specificity phosphatase | P51452 | hit rate 0.52% among 290,000 | inhibition, % at 13.3 µM | recombinant VHR phosphatase, pNPP absorbance; in the data active means inhibition above about 50%
Target sequence (P51452 whole entry, looked up): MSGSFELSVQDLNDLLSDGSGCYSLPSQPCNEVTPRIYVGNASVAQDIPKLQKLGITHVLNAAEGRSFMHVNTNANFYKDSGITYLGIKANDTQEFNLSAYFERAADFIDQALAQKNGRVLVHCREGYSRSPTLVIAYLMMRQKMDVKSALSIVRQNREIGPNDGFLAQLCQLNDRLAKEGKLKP
PriA SSB inh: inhibitors of Klebsiella pneumoniae PriA binding to SSB C-terminal tail | hit rate 0.6% among 430,000 | AID 1272365 | inhibition, % at 33 µM | AlphaScreen SSBct-PriA binding, biotinylated peptide; in the data active means inhibition mostly above about 37%, no sharp cut-off; inactive means mostly below about 20%;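 further: plate controls were negative control peptide for no effect and reference peptide for full effect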
Sa ugtP lethal: compounds lethal to S. aureus RN4220 ugtP deletion mutant; hit rate 0.54% among 330,000; growth inhibition, % (concentration not given with the values); OD600 growth, 16 h; AID 1259309; in the data active means growth inhibition above about 68%;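 further: plate controls were untreated wells for no effect and antibiotic for full effect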
RN4220 kill: kills Staphylococcus aureus RN4220. AID 1259311. inhibition, % (test concentration not listed). hit rate 0.33% among 330,000. S. aureus RN4220 growth, OD600, 16 h; in the data active means inhibition above about 85%;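 further: plate controls were untreated cells for no effect and reference antibiotic for full effect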
CCHF vOTU inh: blocks the CCHF virus ovarian tumor domain protease | CCHFV vOTU protease, Pep-AMC fluorescence | inhibition, % at 11.5 µM | hit rate 0.55% among 370,000; in the data active means inhibition above about 30%; further: 0% = vehicle wells with enzyme and 100% = no enzyme wells
* = called active by the depositor; i = inactive; . = not tested or not shown; + = active, no number; ! = not active in a repeat.

SMILES	VHR inh abs	PriA SSB inh	Sa ugtP lethal	RN4220 kill	CCHF vOTU inh
COc1cc(C=NNC(N)=O)ccc1OC(=O)c1cccs1	.	-15	.	.	.
CCCCNC(=O)C[C@H]1C[C@@]2(C(=O)OC)C(=C[C@H](C(C)C)O[C@@H]2C2CC2)N(CCC2=CCCCC2)C1=O	.	.	.	.	18
Cn1c(SCC(=O)Nc2nc3ccccc3s2)nnc1-c1ccccc1	21	-16	9	0	6
CCOc1ccc2nc(N(CCN(C)C)C(=O)c3cc4ccccc4cc3OC)sc2c1	-3	44*!	-14	-8	.
Nc1ncnc(N)c1N=Nc1ccccc1	22	-6	7	15	17
CN(C)/N=C\c1ccc(/C=N/NC(N)=S)cc1	.	20	.	.	.
Cc1ccc2c(Cl)cc(Cl)c(OCC(=O)O)c2n1	56*	-12	2	0	1
CC(C)c1nnc(C2CCN(Cc3csc(-c4ccccc4)n3)CC2)o1	.	0	.	.	.
Cc1ccc(S(=O)(=O)Nc2ccc(O)c3ncccc23)cc1	6	46*!	-2	5	-6
COc1ccccc1N1CCN(C2CCCN(C(=O)CCN3CCCCO3)C2)CC1 (centres undefined)	51*	-7	5	2	9
COc1ccc(C=C2SC(=S)N(CCCC(=O)Nc3ccc(C(=O)O)c(O)c3)C2=O)cc1OC	.	.	.	.	22
CCOc1ccc(NC(=S)Nc2cccc3ccccc23)cc1	19	50*	7	3	0
OCCOCc1ccc(O)c2ncccc12	.	140*	.	.	.
Cc1ccc(Nc2c(-c3ccccn3)nc3cccc(C)n23)cc1	50	101	100*	101*	14
CCCN1CCC2(CC1)NC(=O)N(CC(=O)NCc1ccco1)C2=O	.	-5	.	.	.
COc1ccc(-c2c(C#Cc3ccc(N(C)C)cc3)c3ccccc3n2C)cc1	.	78*	.	.	2
COc1ccc(/C=N/NC(=O)c2nn(-c3ccc(C)c(C)c3)c(=O)c3ccccc23)cc1	24	.	.	.	5
O=C(CN1C(=O)c2ccccc2C1=O)c1ccccc1	20	-4	1	4	3
CCCN1CCCc2cc(CCNC(=O)COc3ccccc3C)ccc21	.	68*	.	.	.
Cc1ccc(/C=N/Nc2ccnc3cc(Cl)ccc23)c(C)c1	87*	.	.	.	6
CC(=O)c1cccc(N=Nc2c(C)[nH]c3ccccc23)c1	-4	34	-9	-6	10
CN(C)CCN(C(=O)c1ccccc1[N+](=O)[O-])c1nc2ccc(Br)cc2s1	.	47*	.	.	.
COc1ccc(C=c2sc(=CC(=O)c3ccc(C)cc3)[nH]c2=O)c(OC)c1	.	0	89*	-4	.
CC(=O)c1cccc(NC(=O)CCc2nnc3ccc(NCc4ccc5c(c4)OCO5)nn23)c1	57*	-16	0	0	5
CN(C)CCNc1oc(-c2cccc(Cl)c2)nc1C#N	51*	3	-5	7	-35
SMILES	VHR inh abs	PriA SSB inh	Sa ugtP lethal	RN4220 kill	CCHF vOTU inh
CN1CCN(S(=O)(=O)c2ccc(N3CCN(c4ccc(O)cc4)CC3)c([N+](=O)[O-])c2)CC1	.	17	7	3	8
CCCc1nnsc1C(=O)Nc1ccc(-c2csc(Nc3cccnc3)n2)cc1	.	0	.	.	.
Clc1ccc(N2CCN(c3ncnc4c3oc3ccccc34)CC2)cc1	50*	-1	6	7	0
O=C(NC1CCN(C(=O)Nc2ccccc2)CC1)C1CCCCC1	52*	2	-2	0	-4
COCCNC(=S)NN=C(C)c1ccc(O)cc1	.	9	.	.	.
O=C(c1cc(=O)[nH]c2ccccc12)N1CCC(Cc2n[nH]c(=O)n2-c2ccccc2F)CC1	.	-12	.	.	.
CC(=NNc1nc2ccccc2o1)c1ncccn1	.	101*	.	.	-12
Cc1ccc2c(Cl)cc(Cl)c(OCC(=O)N3CCCC3)c2n1	37	-10	2	4	-6
COCCn1cc(NC(=O)NCc2ccc3c(c2)OCO3)c2ccccc21	.	8	.	.	.
COc1cc(/C=N/Nc2ccc(C(=O)O)cc2)cc(OC)c1OC	17	i	.	.	0
CC(C)(C)CN1C(=O)C(=O)NCC1Cc1ccc(O)cc1 (centres undefined)	.	.	98*!	97*!	.
N#C/C(=C\c1cccc(O)c1)C(=O)N1CCCCC1	31	1	-3	4	-16
CCS(=O)(=O)N1CCc2ccc(NS(=O)(=O)Cc3ccccc3F)cc2C1	.	-8	.	.	.
O=C(Nc1nncs1)c1cc(Cl)ccn1	.	124*	.	.	.
COc1ccc(C(=O)/C=C/c2ccc(O)cc2)c(O)c1C/C=C(\C)CCC=C(C)C	.	8	10	26	25
CCCCCCCCOc1ccc(C2CC(=O)NC2=O)cc1 (centres undefined)	4	-12	93*	-1	9
CCCCCc1ccc(OCCC[n+]2ccccc2)c(CCCCC)c1	-2	-3	100*	99*	8
CCOC(=O)/C(=N\Nc1cccc(Cl)c1)Sc1nnc(-c2ccc(OC)cc2)n1C	-7	.	.	.	10
COc1ccc(C)cc1NC(=O)C(=O)NCC(c1ccc2c(c1)CCN2C)N(C)C (centres undefined)	.	53*	.	.	.
O=C(N/N=C/c1c(O)ccc2ccccc12)c1ccc(Br)o1	57*	.	.	.	-2
O=C(Nc1nc(-c2ccccn2)cs1)C1c2ccccc2Oc2ccccc21	.	30	.	.	.
O=C(Nc1cccc2nsnc12)c1ncc(-c2ccccc2)o1	.	-6	.	.	.
O=C(Cc1ccc(F)cc1)NCC1(c2cccs2)CCCC1	.	-4	.	.	.
CCOC(=O)Cc1csc(NC(=O)CSc2nnc(-c3ccncc3)o2)n1	53*	5	1	1	0
C/C=C/c1ccc(OCC(O)CN2CCN(Cc3ccc4c(c3)OCO4)CC2)c(OC)c1 (centres undefined)	.	30	.	.	.
SMILES	VHR inh abs	PriA SSB inh	Sa ugtP lethal	RN4220 kill	CCHF vOTU inh
Cc1ccc(N/N=C/c2ccncc2)cc1	57*	.	.	.	-7
COc1cc(/C=C2\SC(=S)N(CC(=O)Nc3ccc(O)cc3)C2=O)cc(OC)c1OC	56*	7	0	3	9
CSc1cccc(CN2CCC(CCC(=O)NC3CC3)CC2)c1	51*	-12	9	3	-8
O=C(CCc1ccccc1Br)NCC1(O)CCOCC1	.	-7	.	.	.
CC(C)CCN1C(=O)c2ccc(C(=O)Nc3ccc(Br)cc3C(=O)O)cc2C1=O	16	-2	100*	98*	4
O=C(CSc1ccc(-c2ccccn2)nn1)N1CCCc2ccccc21	1	62*!	3	10	-8
CC(=O)c1c(C)[nH]c(C(=O)NCc2ccccc2)c1C	6	2	5	4	4
CCOc1ccc(C(=O)Nc2nnc(-c3ccccn3)o2)cc1	.	-3	.	.	.
Cc1ccc(NC(=O)c2cc3c(=O)n4ccccc4nc3s2)c(S(=O)(=O)N2CCCCC2)c1	.	-22	.	.	.

Source: PubChem BioAssay (several laboratories)
